Measured values as given in PubChem BioAssay (NCATS).
Values joined by “and” are separate entries in the source; they are usually repeats but may differ in a detail not shown here. Equal values may be shown once. Results filed as inconclusive are left out. A structure can be active in one record and inactive in another. Active and inactive are the calls of the source. Unless noted, calls follow the shape of the dose curve; as a rule, active = well fitted curve in the direction sought with a large enough effect; inconclusive = small, poorly fitted or top-dose-only effect, or another doubt; inactive = no such curve, though single readings can be large; an effect the other way counts as inactive or inconclusive.

Tests used:
[1] = molecular target: Cytochrome P450 1A2 (Homo sapiens) (UniProt P05177); test: p450-cyp1a2 (AID 410; calls by dose curve; also: potency is read from the fitted curve at half-maximal effect;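 as to activity change, negative = inhibition: -100% = full effect of reference inhibitor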)
Summary of the method: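 Luminescent demethylation readout: Luciferin-ME (100uM, equal to Km) turned over by 20nM CYP1A2 for 60 min at room temperature after NADPH regeneration addition, following 10 min compound preincubation. Normalization used 57 uM furafylline as full inhibition.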

[2] = NFAT Signaling Pathway (AID 444; active = well fitted curve in either direction with a large enough effect, not every such curve was filed as active;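 also: carbachol stimulus at about its EC50 of 1 µM final; % is scaled to controls: 0 for no effect and ±100 for the full control effect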); conditions: Jurkat NFAT-bla M1, carbachol, beta-lactamase ratio, 5 h; at 17.2 µM (top of the series) unless noted
Summary of the method: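 Jurkat cells with NFAT-driven β-lactamase reporter and co-expressed M1 receptor, stimulated with carbachol (final 1 uM, ~EC50), compound titration, 5 h at 37 °C. CCF4 loaded 1 h at RT; 460/530 nm ratio gave %activity and AC50.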

[3] = molecular target: Glucocorticoid receptor (Homo sapiens) (UniProt P04150); test: GR-GFP Redistribution (AID 450;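 active = compounds whose dose series gives a full or clear partial fitted curve of increased nuclear translocation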; also: potency is read from the fitted curve at half-maximal effect)
[4] = molecular target: Glucocorticoid receptor (Homo sapiens) (UniProt P04150); test: GR-EFC Redistribution (AID 451; calls by dose curve; also: potency is read from the fitted curve at half-maximal effect); conditions: CHO-K1 GR-EFC translocation, beta-gal luminescence, 2 h
Summary of the method: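 CHO-K1 cells expressing nuclear EA and GR-ED fragments of b-gal; compounds titrated up to 46 uM final, 2 h at 37 C. GR nuclear translocation read as complemented b-gal luminescence after 1 h RT detection.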

[5] = molecular target: Mitogen-activated protein kinase 10 (Mus musculus) (UniProt Q61831); test: JNK3 AlphaScreen Assay (AID 530; active = well fitted curve in either direction with a large enough effect, not every such curve was filed as active;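 also: kinase came from lysate of stimulated human HepG2 cells; signal reports phosphorylation of biotinylated GST-cJun 1-79 at Ser73 with 10 µM ATP; % is scaled to controls: 0 for no effect and ±100 for the full control effect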)
Summary of the method: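 Activity was read by AlphaScreen after JNK3-containing HepG2 lysate (cytokine pre-activated) phosphorylated biotinylated GST-cJun with 10 uM ATP at room temperature. Phospho-Ser73 cJun antibody with Protein-A acceptor beads provided detection.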

[6] = molecular target: 3',5'-cyclic-AMP phosphodiesterase 4B (Homo sapiens) (UniProt Q07343); test: qHTS Assay for Inhibitors of PDE-IV (AID 607; active = well fitted activation curve with a large enough effect in the main read-out, with a control signal flat, not every such curve was filed as active; also: % of control where 0% means no effect)
Summary of the method: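 ACTOne HEK293 cells carry a modified cAMP-gated CNG channel and express endogenous PDE4; plated 1000 cells/well, compounds up to 22.9 uM final. Membrane-potential dye fluorescence (ex 535/em 590) was read; parental cells received 10 uM forskolin + 100 uM RO 20-1724.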

[7] = molecular target: Guanine nucleotide-binding protein G(i) subunit alpha-1 (Homo sapiens) (UniProt P63096); test: qHTS Assay for Inhibitors of RGS12 GoLoco Motif Activity (Green Fluorophore) (AID 879);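 also: 0% = labeled peptide with Gαi1 and full inhibition = labeled peptide alone without protein; negative values mean loss of peptide binding seen as reduced polarization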
Summary of the method: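 A drop in FITC polarization marked displacement of the FITC-tagged RGS12 GoLoco peptide (10 nM) from Gαi1 (50 nM). Compounds were incubated 10 min at room temperature in Tris pH 7.5 buffer containing 150 mM NaCl, 0.1 mM GDP and 0.05% NP40; unlabeled peptide titration served as control.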

[8] = molecular target: Cytochrome P450 3A4 (Homo sapiens) (UniProt P08684); test: qHTS Assay for Activators of Cytochrome P450 3A4 (AID 885); also: nearly all actives have a fitted effect of over 65% in size
Summary of the method: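 CYP3A4 activity: Luciferin-PPXE O-dealkylation, 25uM substrate, 200mM KPO4, RT throughout. Read-out is luciferase luminescence; higher values reflect activation.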

[9] = molecular target: Cytochrome P450 2D6 (Homo sapiens) (UniProt P10635); test: qHTS Assay for Inhibitors and Substrates of Cytochrome P450 2D6 (AID 891);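 also: luciferin methyl ether substrate demethylated by CYP2D6 with NADPH regeneration; % is scaled to controls: 0 for no effect and ±100 for the full control effect; nearly all actives have a fitted effect of over 60% in size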
Summary of the method: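 Luminescent read-out of luciferin formed by 5 nM human CYP2D6 demethylating 30 uM Luciferin-ME EGE (Km level) over 60 min at room temperature after NADPH regeneration addition. Data normalized to full inhibition by 1.43 uM quinidine.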

[10] = qHTS Assay for Identification of Small Molecule Antagonists for Thrombopoietin (TPO) Signaling Pathway (AID 918); conditions: TPO-dependent cell signaling reporter, antagonist mode; also: potency is read from the fitted curve at half-maximal effect; nearly all actives have a fitted effect of over 60% in size
Summary of the method: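 Inhibition read as reduced luciferase luminescence after 24 h at 37 C in IL-3-deprived Ba/F3 cells carrying human TPO receptor and GPIIb-promoter reporter, stimulated with 26 pM TPO (final, its EC50) alongside compound.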

[11] = molecular target: Pyruvate kinase (Leishmania mexicana) (UniProt Q27686); test: qHTS Validation Assay for Inhibitors of Leishmania Mexicana Pyruvate Kinase (AID 945);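 also: 0% = DMSO only neutral control wells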
Summary of the method: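 Mutant LmPYK (E451W), 0.2 nM, plus 0.5 mM PEP and 0.1 mM ADP in 50 mM imidazole pH 7.2 containing 0.01% Tween 20 and 0.05% BSA. Incubated 1 h at room temperature; luminescence via PKLight, normalized to DMSO.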

[12] = molecular target: Pyruvate kinase PKM (Homo sapiens) (UniProt P14618); test: qHTS Assay for Activators of Human Muscle Pyruvate Kinase (AID 954; active = well fitted curve in the direction sought with a large enough effect, not every such curve was filed as active;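 also: 0% = uninhibited enzyme and -100% = no enzyme or full thiadiazolimine inhibition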)
Summary of the method: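 A coupled luminescent readout tracked ATP made from ADP by purified PKM2. Final conditions included 0.1 nM enzyme, PEP and ADP at 0.5 and 0.1 mM, pH 7.2 imidazole buffer with BSA, and a one-hour room-temperature reaction.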

[13] = molecular target: Alpha-galactosidase A (Homo sapiens) (UniProt P06280); test: Counterscreen for Glucocerebrosidase Inhibitors: qHTS Assay for Human alpha-Galactosidase at pH 4.5 (AID 992); also: 0% is about no effect
Summary of the method: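 Citrate buffer pH 4.5, Tween-20 0.005%. Enzyme 2 nM, substrate 80 uM, 20 min RT. Stop pH 10. Fluorescence Ex 365/Em 440. AC50 by Hill fit.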

[14] = molecular target: alpha-glucosidase (Oryza sativa, rice) (UniProt Q653V4); test: Counterscreen for Glucocerebrosidase Inhibitors: qHTS Assay for Rice alpha-Glucosidase at pH 5.0 (AID 997);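 also: 0% = full activity with enzyme and -100% = basal without enzyme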
Summary of the method: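 Endpoint fluorogenic assay at pH 5.0: compounds (0.7 nM to 77 uM) titrated against 4 nM rice enzyme and 400 uM 4-MU-alpha-glucoside for 20 min at room temperature; NaOH/glycine stop, read ex 365/em 440 nm, Hill-fitted AC50.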

[15] = molecular target: ATP-dependent 6-phosphofructokinase (Trypanosoma brucei brucei) (UniProt O15648); test: qHTS Assay to Find Inhibitors of T. brucei phosphofructokinase: hit validation (AID 492961); also: % is scaled to controls: 0 for no effect and ±100 for the full control effect
Summary of the method: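 Luminescence from ADP-Glo reports ADP generated as T. brucei PFK (1.25 nM) phosphorylates 0.5 mM fructose-6-phosphate using 0.1 mM ATP. Reactions ran 45 min at room temperature, pH 8.0.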

[16] = molecular target: Ubiquitin carboxyl-terminal hydrolase 1 (Homo sapiens) (UniProt O94782); test: Inhibitors of USP1/UAF1: Pilot qHTS (AID 504865);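 also: rhodamine fluorescence freed from ubiquitin-rhodamine substrate followed over time; top concentration of the series differs between compounds; % is scaled to controls: 0 for no effect and ±100 for the full control effect; nearly all actives have a fitted effect of over 35% in size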
Summary of the method: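 Deubiquitinase activity followed as kinetic rhodamine fluorescence release from 150 nM Ub-Rho. 1 nM USP1/UAF1 with compound, after 15 min room-temperature preincubation, in HEPES pH 7.8 buffer containing TCEP, EDTA, BSA and Tween-20.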

[17] = molecular target: Luciferin 4-monooxygenase (Photinus pyralis) (UniProt P08659); test: Biochemical firefly luciferase enzyme assay for NPC (AID 624030);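 also: purified P. pyralis luciferase at 10 nM with luciferin and ATP substrate; 0% = DMSO and -100% = full luciferase inhibition by PTC124 control; nearly all actives have a fitted effect of over 70% in size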
Summary of the method: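 Purified P. pyralis luciferase at 10 nM in 50 mM Tris Acetate (final), luminescence read within 5 minutes of enzyme addition to compounds. Activity normalised to PTC124 versus DMSO; concentration-response curves classed by r2, magnitude and activity.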

[18] = S16 Schwann cell PMP22 intronic element firefly luciferase assay (AID 624032); also: potency is read from the fitted curve at half-maximal effect; nearly all actives have a fitted effect of over 30% in size
Summary of the method: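 Rat S16 Schwann cells stably carrying firefly luciferase driven by a PMP22 intronic element, in 10% FBS, treated 24 h at 37 C. ONE-Glo luminescence normalized to PTC124 control and DMSO (0%); curves classed by r2, magnitude and activity.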

[19] = qHTS profiling for inhibitors of Plasmodium falciparum proliferation (AID 504749); also: nearly all actives have a fitted effect of over 60% in size; also: potency is read from the fitted curve at half-maximal effect;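 as to activity, negative = inhibition: 0% = DMSO vehicle and full inhibition = artemisinin control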; conditions: P. falciparum in erythrocytes, SYBR Green DNA, 72 h; at 28.7 µM (top of the series); parasite line B
Summary of the method: (§1)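 Each compound contacts P. falciparum-infected red blood cells for 72 h at 37 C; lysis buffer (Tris, EDTA, saponin, Triton X, SYBR Green I) is added and fluorescence measured next morning; values normalized to controls.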

AS120 = test: as above; conditions: P. falciparum in erythrocytes, SYBR Green DNA, 72 h; series mostly up to 28.7 µM
Summary of the method: as §1

ATS95 = test: as above; conditions: P. falciparum in erythrocytes, SYBR Green DNA, 72 h; series mostly up to 28.7 µM
Summary of the method: as §1

CP185 = test: as above; conditions: P. falciparum in erythrocytes, SYBR Green DNA, 72 h; series mostly up to 28.7 µM
Summary of the method: as §1

CP192 = test: as above; conditions: P. falciparum in erythrocytes, SYBR Green DNA, 72 h; series mostly up to 28.7 µM
Summary of the method: as §1

CP201 = test: as above; conditions: P. falciparum in erythrocytes, SYBR Green DNA, 72 h; series mostly up to 28.7 µM
Summary of the method: as §1

CP203 = test: as above; conditions: P. falciparum in erythrocytes, SYBR Green DNA, 72 h; series mostly up to 28.7 µM
Summary of the method: as §1

CP211 = test: as above; conditions: P. falciparum in erythrocytes, SYBR Green DNA, 72 h; series mostly up to 28.7 µM
Summary of the method: as §1

CP238 = test: as above; conditions: P. falciparum in erythrocytes, SYBR Green DNA, 72 h; series mostly up to 28.7 µM
Summary of the method: as §1

CP247 = test: as above; conditions: P. falciparum in erythrocytes, SYBR Green DNA, 72 h; series mostly up to 28.7 µM
Summary of the method: as §1

Glucocorticoid receptor (Homo sapiens), sequence (P04150 whole entry, looked up, the tested form may be a part): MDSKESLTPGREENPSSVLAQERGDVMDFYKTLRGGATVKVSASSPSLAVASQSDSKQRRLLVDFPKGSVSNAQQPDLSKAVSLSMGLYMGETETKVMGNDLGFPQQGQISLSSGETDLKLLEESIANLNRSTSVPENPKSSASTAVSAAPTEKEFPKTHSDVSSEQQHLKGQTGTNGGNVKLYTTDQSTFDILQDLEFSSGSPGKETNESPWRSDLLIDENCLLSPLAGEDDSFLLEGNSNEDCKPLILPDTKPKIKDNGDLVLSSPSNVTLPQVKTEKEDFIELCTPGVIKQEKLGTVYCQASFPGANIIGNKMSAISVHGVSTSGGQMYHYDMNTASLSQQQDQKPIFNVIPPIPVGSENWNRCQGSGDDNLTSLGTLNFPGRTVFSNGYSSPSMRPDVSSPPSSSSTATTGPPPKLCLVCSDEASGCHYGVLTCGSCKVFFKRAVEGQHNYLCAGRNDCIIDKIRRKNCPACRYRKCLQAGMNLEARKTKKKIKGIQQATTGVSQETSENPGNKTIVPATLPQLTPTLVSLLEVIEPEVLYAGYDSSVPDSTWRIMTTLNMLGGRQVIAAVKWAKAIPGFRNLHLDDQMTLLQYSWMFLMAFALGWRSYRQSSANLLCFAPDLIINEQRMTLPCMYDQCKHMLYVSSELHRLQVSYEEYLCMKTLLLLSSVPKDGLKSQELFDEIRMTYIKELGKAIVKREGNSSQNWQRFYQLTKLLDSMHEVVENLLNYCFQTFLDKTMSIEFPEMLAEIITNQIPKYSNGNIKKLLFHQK
3',5'-cyclic-AMP phosphodiesterase 4B (Homo sapiens), sequence (Q07343 whole entry, looked up): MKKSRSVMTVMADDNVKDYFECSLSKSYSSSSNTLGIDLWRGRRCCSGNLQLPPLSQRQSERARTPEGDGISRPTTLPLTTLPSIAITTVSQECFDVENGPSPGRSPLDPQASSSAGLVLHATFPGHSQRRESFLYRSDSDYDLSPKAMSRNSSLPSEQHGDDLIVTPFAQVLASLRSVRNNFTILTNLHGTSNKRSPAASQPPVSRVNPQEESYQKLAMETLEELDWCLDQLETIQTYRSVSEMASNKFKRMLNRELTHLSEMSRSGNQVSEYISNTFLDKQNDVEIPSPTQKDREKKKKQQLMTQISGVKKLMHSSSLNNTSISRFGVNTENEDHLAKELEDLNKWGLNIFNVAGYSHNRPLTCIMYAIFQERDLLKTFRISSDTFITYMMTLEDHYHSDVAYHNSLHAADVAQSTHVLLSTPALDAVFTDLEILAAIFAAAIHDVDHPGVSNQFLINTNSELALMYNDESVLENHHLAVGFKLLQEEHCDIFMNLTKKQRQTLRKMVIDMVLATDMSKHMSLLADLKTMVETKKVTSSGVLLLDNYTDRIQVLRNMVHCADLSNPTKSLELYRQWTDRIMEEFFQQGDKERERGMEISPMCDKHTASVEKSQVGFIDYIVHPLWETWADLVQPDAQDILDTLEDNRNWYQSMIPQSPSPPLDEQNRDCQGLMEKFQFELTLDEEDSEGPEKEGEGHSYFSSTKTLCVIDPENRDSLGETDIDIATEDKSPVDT
Cytochrome P450 3A4 (Homo sapiens), sequence (P08684 whole entry, looked up): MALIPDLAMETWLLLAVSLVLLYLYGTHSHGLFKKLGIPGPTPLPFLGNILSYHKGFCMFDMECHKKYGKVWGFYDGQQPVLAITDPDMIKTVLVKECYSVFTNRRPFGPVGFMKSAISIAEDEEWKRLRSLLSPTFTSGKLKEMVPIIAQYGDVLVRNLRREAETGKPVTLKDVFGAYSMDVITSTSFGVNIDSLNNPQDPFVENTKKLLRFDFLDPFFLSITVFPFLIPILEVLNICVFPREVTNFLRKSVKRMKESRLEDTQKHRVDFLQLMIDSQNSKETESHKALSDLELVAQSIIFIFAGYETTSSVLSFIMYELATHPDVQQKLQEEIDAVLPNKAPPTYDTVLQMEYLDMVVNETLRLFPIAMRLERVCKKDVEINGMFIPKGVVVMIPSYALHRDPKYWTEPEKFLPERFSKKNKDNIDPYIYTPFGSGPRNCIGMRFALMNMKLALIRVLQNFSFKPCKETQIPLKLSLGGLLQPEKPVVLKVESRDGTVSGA
Cytochrome P450 1A2 (Homo sapiens), sequence (P05177 whole entry, looked up): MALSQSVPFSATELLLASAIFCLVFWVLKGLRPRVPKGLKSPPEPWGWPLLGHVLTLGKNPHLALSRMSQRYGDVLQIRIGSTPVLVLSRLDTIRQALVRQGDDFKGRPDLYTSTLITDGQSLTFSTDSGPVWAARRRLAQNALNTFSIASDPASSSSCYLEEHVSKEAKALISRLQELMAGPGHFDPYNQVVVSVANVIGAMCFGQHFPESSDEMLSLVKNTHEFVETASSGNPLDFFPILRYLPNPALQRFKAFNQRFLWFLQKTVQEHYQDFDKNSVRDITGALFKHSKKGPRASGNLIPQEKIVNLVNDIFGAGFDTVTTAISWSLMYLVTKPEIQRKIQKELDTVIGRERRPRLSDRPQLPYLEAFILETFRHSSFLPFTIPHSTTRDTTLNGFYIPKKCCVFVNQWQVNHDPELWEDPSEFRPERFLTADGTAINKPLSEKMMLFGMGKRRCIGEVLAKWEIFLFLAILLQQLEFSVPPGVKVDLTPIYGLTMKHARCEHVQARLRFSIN
Guanine nucleotide-binding protein G(i) subunit alpha-1 (Homo sapiens), sequence (P63096 whole entry, looked up): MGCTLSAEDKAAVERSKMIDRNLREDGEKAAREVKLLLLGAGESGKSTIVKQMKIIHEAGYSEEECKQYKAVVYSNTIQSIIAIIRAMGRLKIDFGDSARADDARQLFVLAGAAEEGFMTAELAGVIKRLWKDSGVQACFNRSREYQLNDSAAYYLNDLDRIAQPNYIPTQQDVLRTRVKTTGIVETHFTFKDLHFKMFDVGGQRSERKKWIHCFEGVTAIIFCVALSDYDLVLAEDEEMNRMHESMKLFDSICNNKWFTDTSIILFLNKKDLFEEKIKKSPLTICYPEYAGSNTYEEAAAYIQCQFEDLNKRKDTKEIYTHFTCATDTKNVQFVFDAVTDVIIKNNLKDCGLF
Alpha-galactosidase A (Homo sapiens), sequence (P06280 whole entry, looked up): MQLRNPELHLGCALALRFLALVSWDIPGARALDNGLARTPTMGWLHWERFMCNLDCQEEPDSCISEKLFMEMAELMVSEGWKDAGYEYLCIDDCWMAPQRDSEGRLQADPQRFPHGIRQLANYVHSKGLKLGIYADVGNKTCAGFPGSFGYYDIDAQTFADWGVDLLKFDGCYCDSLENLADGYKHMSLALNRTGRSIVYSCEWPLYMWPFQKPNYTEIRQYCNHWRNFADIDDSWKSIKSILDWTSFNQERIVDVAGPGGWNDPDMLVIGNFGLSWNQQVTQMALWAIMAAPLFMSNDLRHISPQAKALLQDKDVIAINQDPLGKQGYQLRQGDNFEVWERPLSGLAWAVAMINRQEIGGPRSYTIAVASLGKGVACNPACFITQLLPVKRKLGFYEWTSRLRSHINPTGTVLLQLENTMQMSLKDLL
Ubiquitin carboxyl-terminal hydrolase 1 (Homo sapiens), sequence (O94782 whole entry, looked up): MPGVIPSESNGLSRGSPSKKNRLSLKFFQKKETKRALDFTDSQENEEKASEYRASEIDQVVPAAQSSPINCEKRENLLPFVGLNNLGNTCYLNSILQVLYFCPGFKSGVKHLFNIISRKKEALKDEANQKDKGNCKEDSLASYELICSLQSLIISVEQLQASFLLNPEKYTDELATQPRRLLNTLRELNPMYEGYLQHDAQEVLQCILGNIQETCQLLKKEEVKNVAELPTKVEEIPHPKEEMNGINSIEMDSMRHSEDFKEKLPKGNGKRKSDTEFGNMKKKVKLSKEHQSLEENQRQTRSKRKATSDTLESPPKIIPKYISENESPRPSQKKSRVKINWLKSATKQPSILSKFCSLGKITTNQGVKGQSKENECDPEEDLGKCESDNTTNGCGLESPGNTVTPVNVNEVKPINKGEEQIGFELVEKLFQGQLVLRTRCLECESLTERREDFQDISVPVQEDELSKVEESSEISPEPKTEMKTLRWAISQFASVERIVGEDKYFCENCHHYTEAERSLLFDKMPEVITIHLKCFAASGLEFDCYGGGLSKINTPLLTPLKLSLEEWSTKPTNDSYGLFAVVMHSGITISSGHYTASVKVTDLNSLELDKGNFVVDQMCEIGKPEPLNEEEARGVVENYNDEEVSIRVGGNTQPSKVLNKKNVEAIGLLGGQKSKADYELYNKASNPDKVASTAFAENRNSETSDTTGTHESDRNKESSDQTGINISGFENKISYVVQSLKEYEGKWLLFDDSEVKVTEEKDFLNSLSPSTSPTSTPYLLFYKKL
Luciferin 4-monooxygenase (Photinus pyralis), sequence (P08659 whole entry, looked up): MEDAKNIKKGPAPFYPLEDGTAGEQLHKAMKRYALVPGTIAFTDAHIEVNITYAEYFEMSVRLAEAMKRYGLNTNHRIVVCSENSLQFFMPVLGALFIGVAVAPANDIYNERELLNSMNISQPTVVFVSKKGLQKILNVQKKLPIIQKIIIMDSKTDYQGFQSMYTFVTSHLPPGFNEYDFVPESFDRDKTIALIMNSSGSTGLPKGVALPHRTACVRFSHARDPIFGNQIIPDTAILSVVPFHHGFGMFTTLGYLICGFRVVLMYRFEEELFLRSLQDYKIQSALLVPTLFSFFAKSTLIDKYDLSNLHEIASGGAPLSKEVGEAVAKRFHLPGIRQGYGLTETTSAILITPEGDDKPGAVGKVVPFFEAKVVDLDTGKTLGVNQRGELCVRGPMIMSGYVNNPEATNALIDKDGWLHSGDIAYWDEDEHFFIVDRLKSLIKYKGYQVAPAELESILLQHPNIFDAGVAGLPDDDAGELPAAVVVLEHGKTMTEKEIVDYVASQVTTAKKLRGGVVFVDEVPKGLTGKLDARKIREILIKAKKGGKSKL

C=C1C(=O)O[C@@H]2[C@@H]1CC/C(C)=C\CC[C@@]1(C)O[C@H]21
inactive and 12.6 µM (active): Potency [1]
active: activity change, negative = inhibition [2] -121% | Potency [10] 10 µM | Potency [18] 32.2 µM | Potency (CP247) 5.01 µM
inactive: Potency [3] > 46 µM and > 20.6 µM | Potency [4] > 46 µM and > 20.6 µM | Potency [5] | Potency [6] | outcome [7] | Potency [8] | Potency [9] | Potency [11] | outcome [12] | outcome [13] | outcome [14] | Potency [15] | Potency [16] | Potency [17] | activity, negative = inhibition [19] -27.2% | Potency (AS120) | Potency (ATS95) | Potency (CP185) | Potency (CP192) | Potency (CP201) | Potency (CP203) | Potency (CP211) | Potency (CP238)
